Assay outcomes from PubChem BioAssay.
FLuc counter: qHTS profiling assay for firefly luciferase inhibitor/activator using purifed enzyme and Km concentrations of substrates (counterscreen for miR-21 project). purified FLuc, Km substrates, luminescence inhibition. Potency, µM (highest dose often 57.5 µM), inactives show at the top dose activity change, negative = inhibition, most hits filed as inhibitors. AID 588342, 2011. 360,000 compounds, 6.9% hits. Luciferin 4-monooxygenase (Photinus pyralis), P08659;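 note: plate controls were vehicle for no effect and reference inhibitor for full effect; nearly all actives have a fitted effect of over 55% in size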
Target sequence (P08659 whole entry, looked up): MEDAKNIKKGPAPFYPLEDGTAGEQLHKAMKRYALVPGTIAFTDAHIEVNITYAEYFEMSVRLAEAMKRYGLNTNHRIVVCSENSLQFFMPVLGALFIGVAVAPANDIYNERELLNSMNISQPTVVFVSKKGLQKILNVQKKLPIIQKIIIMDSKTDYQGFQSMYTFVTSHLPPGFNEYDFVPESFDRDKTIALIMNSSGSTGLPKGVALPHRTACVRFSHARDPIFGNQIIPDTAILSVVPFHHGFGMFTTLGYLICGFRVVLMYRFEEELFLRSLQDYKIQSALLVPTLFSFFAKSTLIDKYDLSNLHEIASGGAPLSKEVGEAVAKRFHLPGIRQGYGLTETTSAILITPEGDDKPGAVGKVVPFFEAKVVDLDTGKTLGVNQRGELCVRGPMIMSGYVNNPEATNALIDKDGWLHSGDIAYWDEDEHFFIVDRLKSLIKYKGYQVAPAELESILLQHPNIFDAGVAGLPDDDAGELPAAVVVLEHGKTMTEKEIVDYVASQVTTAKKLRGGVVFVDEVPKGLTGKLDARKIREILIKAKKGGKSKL
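Biochemical qHTS of compounds, final roughly 60 µM downward over six points, against 10 nM purified firefly luciferase using Km concentrations of substrates (10 uM D-luciferin, 10 uM ATP) in Tris acetate pH 7.5 buffer; luminescence output.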
NPC1 prom act: qHTS Assay for NPC1 Promoter Activators | Huh7 NPC1 promoter luciferase reporter, 24 h | Potency, µM (titrated, usually from 9.22 µM), for the others: at the top dose activation, usual class: activators | 320,000 compounds, 2.4% hits | AID 485313, 2010; note: % of control where 0% means no effect; nearly all actives have a fitted effect of over 60% in size
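Stable NPC1-promoter luciferase Huh7 line; cpd (DMSO) 24 h, 37 °C, 5% CO2; Amplite luciferase reagent 10 min RT; luminescence readout. qHTS format.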
SMN2 splice up: qHTS Assay for Enhancers of SMN2 Splice Variant Expression. 210,000 compounds, 2.8% hits. Potency, µM (top dose mostly 46.1 µM), for the others: at the highest dose activity change, positive = activation, most hits filed as activators. HEK293 SMN2-luciferase splicing reporter, luminescence, 30-36 h; note: % of control where 0% means no effect; nearly all actives have a fitted effect of over 55% in size
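qHTS luciferase splicing reporter: luminescence rises when SMN2 exon 7 is included in transfected HEK293 cells. Compound exposure lasted 30-36 h at 37C, with 4.5 mM final sodium butyrate as control, followed by a ONE-Glo read.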
ELG1 DNA repair: qHTS screen for small molecules that inhibit ELG1-dependent DNA repair in human embryonic kidney (HEK293T) cells expressing luciferase-tagged ELG1 | 330,000 compounds, 2.3% hits | Potency, µM (titrated, usually from 46.1 µM), for the others: top-dose activity change, negative = inhibition, hits mostly inhibitors | AID 504467, 2011 | HEK293T ELG1-luciferase reporter, luminescence, 16 h; DNA damage induced by 5-fluorouridine; note: % is set by controls: 0 for no effect and ±100 for the full control effect; nearly all actives have a fitted effect of over 55% in size
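Reporter activity after DNA damage by 5-fluorouridine is monitored. Compound-treated cells incubate 16 hr at 37 °C, then ONE-Glo is added for 30 min before luminescence reading.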
Rab9 prom act: qHTS Assay for Rab9 Promoter Activators; Huh7 Rab9 promoter-luciferase reporter, luminescence, 24 h; Potency, µM (titrated, usually from 9.22 µM), without a hit: at the highest dose activation, negative = inhibition, usual class: activators; 320,000 compounds, 2.8% hits; note: % of control where 0% means no effect; nearly all actives have a fitted effect of over 60% in size
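Steps: seed 1500 Huh7 Rab9-luc cells per well, rest 2 h at 37 °C; add compound in DMSO; incubate 24 h; add luciferase reagent, 10 min ambient; read luminescence.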
ELG1 genotox: qHTS screen for small molecules that induce genotoxicity in human embryonic kidney (HEK293T) cells expressing luciferase-tagged ELG1. AID 504466, 2011. Potency, µM (top dose mostly 46 µM), inactives show top-dose activity change, positive = activation, actives largely listed as activators. 330,000 compounds, 1.3% hits. HEK293T ELG1-luciferase reporter, luminescence, 16 h; note: % of control where 0% means no effect; nearly all actives have a fitted effect of over 60% in size
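Quantitative HTS format in 1536-well plates. HEK293T ELG1-luciferase reporter cells receive test compound and are incubated 16 hr at 37 °C, 5% CO2; ONE-Glo added, 30 min room temperature, then luminescence read.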
* hit, by the source's call; ? = inconclusive; nt = no result shown; [ ] = remark or other dose. Sampled rows, rich in hits. Any-hit rate of the full collection: about 9.4%. Calls come from the whole dose curve; as a rule, active = well fitted curve in the direction sought with a large enough effect; inconclusive = small, poorly fitted or top-dose-only effect, or another doubt; inactive = no such curve, though single readings can be large; an effect the other way counts as inactive or inconclusive. Potency is the fitted concentration of half-maximal effect.

SMILES	FLuc counter	NPC1 prom act	SMN2 splice up	ELG1 DNA repair	Rab9 prom act	ELG1 genotox
CC(=O)Nc1cccc(NC(=O)C(F)(F)F)c1	-3%	6%	1%	0%	-1%	0%
Cc1ccc(/C=N/NC(=O)NC2CCCCC2)o1	-20%	8%	-6%	?	20%	8%
Nc1ccc(Cl)cc1Cl	nt	nt	3%	nt	nt	nt
Nc1ccc(-c2nc3ccc(-c4nc5ccccc5o4)cc3[nH]2)cc1	?	29%	4%	-6%	26%	2%
Cc1cccc(CC(=O)NCCc2csc(-c3ccc(C(F)(F)F)cc3)n2)c1	-13%	nt	nt	nt	nt	nt
O=C(Nc1ccccc1C(=O)O)c1cccc(NC(=O)c2ccccc2Cl)c1	19µM*	4%	nt	14%	10%	-2%
CC(=O)Nc1ccc(NC(=O)CSc2nc(N)c(NC(=O)c3ccco3)c(=O)[nH]2)cc1	-3%	0%	nt	?	14%	0%
Fc1ccccc1COc1ccc(/C=N/NC(=S)NCc2ccccc2)cc1	0%	-2%	-6%	?	3%	9%
O=C(O)c1ccc2c(c1)C(=O)N(c1cccc(-c3nc4ccccc4s3)c1)C2=O	2.4µM*	1%	nt	?	-7%	6%
CCCCOC(=O)Nc1ccc(N(C)C)cc1	3µM*	4µM*	11µM*	?	2.8µM*	9.2µM*
CCOC(=O)/C(=N/Nc1ccccc1)c1csc(Nc2ccccc2)n1	?	-2%	7%	?	-4%	3%
COc1ccc(OC(=O)NCCc2ccccc2)cc1	15µM*	4µM*	nt	?	3.5µM*	?
NC(=O)c1c(NC(=O)c2cccnc2)sc2c1CCCCC2	1.7µM*	2.2µM*	nt	?	2.5µM*	?
CC(C)Cn1c(=O)c2sccc2n2c(CCCC(=O)NCCc3ccc(Cl)cc3)nnc12	-7%	nt	nt	nt	nt	nt
O=C(NC1CCCCC1)c1noc2c1CCCCC2	9.5µM*	2.2µM*	13µM*	?	2.5µM*	9.2µM*
O=C(Nc1ccc(Oc2ccc(NC(=O)c3ccco3)c(NC(=O)c3ccco3)c2)cc1)c1ccco1	-9%	2%	?	16µM*	-2%	-17%
CC(C)(C)OC(=O)N1CCC(c2c(C(=O)N3CCN(c4ccccc4F)CC3)cnn2-c2ccccc2Cl)CC1	3%	nt	nt	nt	nt	nt
CCN(CC)c1ccc2cc(-c3nc4ccccc4n3C)c(=O)oc2c1	1.9µM*	?	?	?	16%	?
CN(C)c1ccc(-c2nc3ccccc3n2C)cc1	0.27µM*	0.32µM*	0.63µM*	?	0.22µM*	?
O=C(O)c1cccc(CN2CCCCC2)c1	nt	nt	-5%[9.22 µM]	nt	nt	nt
O=C(Nc1ccccc1)C1=C[C@@H](C2CCCCC2)C[C@@H](OCCCCO)O1	12µM*	27%	nt	?	?	?
COc1ccccc1CNC(=O)CCCn1c(=O)c2ccccc2n(Cc2ccc(C)cc2)c1=O	-3%	nt	-5%	nt	nt	nt
CCN(c1ccccc1)S(=O)(=O)c1c(C)nc2scc(C)n2c1=O	-8%	nt	-11%	nt	nt	nt
COC(=O)c1c(C)[nH]c(C(=O)OCC(=O)c2c(N)n(CC(C)C)c(=O)n(C)c2=O)c1C	nt	nt	nt	16µM*	nt	-5%
Cn1c(SCC(=O)N2CCN(c3ccccc3)CC2)nnc1-c1cc2ccccc2o1	-4%	-6%	-62%	13µM*	-18%	-6%
Cc1nc(N2CCC(C)CC2)c2c(C)c(C(=O)Nc3ccc4c(c3)OCCO4)sc2n1	-10%	-8%	nt	10µM*	0%	-7%
CCc1ccc(Nc2n[n+](-c3ccccc3)c(-c3c(Cl)cccc3Cl)s2)cc1	4%	-1%	nt	-11%	-10%	2%
